Laboratory results as given in article PMC5540273 (PLoS ONE, 2017).

Columns and labels:
Conditions in all cases: concentration: 1 μM, replicates: in singlicate; n = 1
[1] = system: PRKX
[2] = system: PRP4
[3] = system: T1, PYK2
T1 construct: gene PTK2B

[4] = system: QSK
[5] = system: RAF1
[6] = system: RET
[7] = system: RIOK1
[8] = system: RIOK2
[9] = system: RIOK3
[10] = system: RIPK1
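Note: KINOMEscan kinase panel screen.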

Row | SMILES | %Inh [1] [%] | %Inh [2] [%] | %Inh [3] [%] | %Inh [4] [%] | %Inh [5] [%] | %Inh [6] [%] | %Inh [7] [%] | %Inh [8] [%] | %Inh [9] [%] | %Inh [10] [%]
1 | Nc1ncnc2c1ncn2-c1ccc(Cl)cc1 [AH2635] | 0 | 36 | 21 | 0 | 1 | 9 | 51 | 0 | 35 | 17
2 | CCC(=O)c1c(-c2ccccc2)c2cc(Cl)ccc2c(=O)n1Cc1cc(S(C)(=O)=O)n(CC(F)F)n1 | 1 | 6 | 0 | 0 | 6 | 0 | 0 | 13 | 25 | 1
3 | CCS(=O)c1ccc(-c2coc3ccc(-c4nnc(C)o4)cc23)cc1 (centres unmarked) | 0 | 21 | 0 | 0 | 0 | 0 | 0 | 15 | 0 | 1
4 | COC(=O)c1c(-c2ccccc2)c2cc(Br)ccc2c(=O)n1Cc1ccc(NC(=O)CCC(=O)O)cc1 | 10 | 0 | 16 | 0 | 14 | 5 | 0 | 0 | 0 | 0
5 | COc1cc(OC)cc(-c2cc3cnc(N)nc3nc2NC(=O)NC(C)(C)C)c1 | 5 | 0 | 4 | 0 | 0 | 32 | 8 | 0 | 45 | 0
6 | O=C(NCc1cccs1)c1cc(C(=O)c2c(Cl)cccc2Cl)c[nH]1 [GW823670] | 0 | 0 | 0 | 0 | 0 | 2 | 5 | 0 | 0 | 0
7 | Cc1nnc(-c2ccc(C)c(-c3ccc(C(=O)O)cc3)c2)o1 [GW608005] | 0 | 8 | 0 | 0 | 0 | 2 | 15 | 19 | 0 | 5
8 | Nc1ncnc2c1ncn2-c1cccc2ccccc12 [SKF-97184] | 0 | 0 | 4 | 6 | 0 | 0 | 7 | 0 | 5 | 0
9 | COc1ccc(-c2cc3c(C)nc(N)nc3n([C@H]3CC[C@H](O)CC3)c2=O)cn1 | 0 | 0 | 0 | 0 | 0 | 0 | 0 | 0 | 0 | 0
10 | FC(F)(F)c1ccc(-c2ncn(CCCN3CCOCC3)c2-c2ccncc2)cc1 [SB-217780] | 14 | 0 | 34 | 0 | 0 | 20 | 47 | 5 | 50 | 0
11 | Nc1nc(-c2ccccc2F)c(-c2ccnc3ccccc23)s1 [GW560459] | 4 | 33 | 0 | 0 | 8 | 0 | 40 | 52 | 25 | 0
12 | CCC(=O)c1c(-c2ccccc2)c2cc(Cl)ccc2c(=O)n1Cc1ccc(C(=O)O)cc1 | 0 | 0 | 0 | 0 | 26 | 0 | 6 | 0 | 23 | 0
13 | O=C(NCCNc1ccnc(Nc2ccc(F)cc2)n1)Nc1ccc2c(c1)OCO2 [GSK1379882] | 30 | 47 | 9 | 0 | 5 | 0 | 15 | 0 | 15 | 25
14 | Cl.c1ccc(Cn2cnc3cc(Nc4ncnc5ccccc45)ccc32)cc1 [GW272142] | 31 | 28 | 10 | 0 | 3 | 3 | 35 | 0 | 38 | 8
15 | Cc1ccc(-c2ccc3c(ccc4sc5c(c43)NC[C@@H](C)N=C5N(C)C)n2)cn1 | 0 | 0 | 0 | 0 | 0 | 0 | 0 | 0 | 0 | 0
16 | Cc1c(Cn2c(C)nn3c(=O)cc(N4CCO[C@H](C)C4)nc23)cccc1C(F)(F)F [GSK2373690] | 29 | 26 | 1 | 14 | 19 | 6 | 15 | 17 | 27 | 1
17 | Cn1c(=O)c(F)c(Nc2ccc(I)cc2F)c2c(=O)n(OC[C@H](O)CO)cnc21 | 0 | 0 | 17 | 0 | 37 | 11 | 5 | 0 | 23 | 0
